# Records with an inconclusive call do not appear. A structure can be active in one record and inactive in another. Active and inactive are the calls of the source. The calls were made as follows, unless noted: active = hit-call score of the fitted dose curve at least 0.9, where 1 is the maximum; inconclusive = response in the unintended direction; inactive = score below 0.9.
# Legend:
# [1] = CEETOX_H295R_MTT_cell_viability: Viability Assessment in the CeeTox HT-H295R MTT Assay (AID 2283718; active = hit-call score of the fitted dose curve at least 0.9, where 1 is the maximum; inactive = score below 0.9;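 as to AC50: curve fitted both ways so AC50 may mark viability loss or gain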)
# Outline: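 MTT reduction (0.5 mg/ml, 4 h at 37 C; absorbance at 570 and 650 nm) gave viability as background-corrected percent change versus controls. H295R cells had 48 h forskolin (10 uM) prestimulation, then 48 h chemical exposure at 0.1% DMSO.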
# [2] = Tanguay_ZF_120hpf_ActivityScore_legacy: (Legacy) Oregon State University Tanguay Lab 120 Hour Post-fertilization zebrafish Assay Score for Activity (AID 2283742);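 as to AC50: dechorionated Tropical 5D wild-type zebrafish embryos held singly per well; static exposure from 6 hpf until 120 hpf at 28 °C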
# Outline: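 Embryos are staged, enzymatically dechorionated at 4 hpf, placed individually at 6 hpf, then held in test chemical (0.64% DMSO) at 28C until 120 hpf. Mortality and malformations are scored by brightfield, with non-mortality endpoints skipped for dead embryos.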
# [3] = system: Thyroperoxidase (TPO), gene 445522; assay: CCTE_Simmons_GUA_TPO: CCTE's Guaiacol Assay for Thyroperoxidase (TPO) Inhibition, Simmons Lab (AID 2283750)
# Outline: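 Porcine thyroid microsomes (25 ug) in 200mM potassium phosphate, preincubated 30 s at 37C with compound (8 concentrations, 5 nM–87.5 uM) and 35mM guaiacol; 1mM H2O2 starts reaction. Absorbance change at 450nm over first 80 s; loss of signal versus DMSO, three replicates.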
# [4] = target: Luciferin 4-monooxygenase (Photinus pyralis) (UniProt P08659); assay: CCTE_Simmons_QuantiLum_inhib_2: CCTE's Firefly Luciferase Inhibition Assay, Simmons Lab (AID 2283767);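 as to AC50: potency for inhibitors that lower luciferase luminescence relative to DMSO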
# Outline: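 Luminescence loss relative to DMSO vehicle defines inhibition; detection reagent containing 150 uM D-luciferin and 147 uM dATP (final, pH 7.8) is injected immediately before each read. Enzyme is preincubated with an 8-point titration (5 nM–87.5 uM final) for 30 min at 37C.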
# [5] = ACEA_AR_antagonist_AUC_viability: ACEA Biosciences xCELLigence Real-Time Cell Analysis on Androgen Receptor Antagonism for Viability (AID 2283776);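 also: area under impedance growth curve at 80 h after dosing as viability; hits lower the growth signal relative to DMSO meaning cytotoxicity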
# Outline: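 22Rv1 human prostate cancer cells were seeded on electrode plates, monitored overnight, then exposed to eight 1:4 dilutions from 100 uM final. Impedance-based growth kinetics at 80 h gave an AUC viability endpoint normalized to DMSO.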
# [6] = target: zebrafish Estrogen Receptor (ESR1), esr1 (gene 259252) (UniProt P57717); assay: ATG_zfER1_XSP1: Attagene TRANS-FACTORIAL Multi-Species (XSP1) HepG2 Assay for zebrafish Estrogen Receptor (ESR1) (AID 2283772)
# Outline: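 Transfect HepG2 with GAL4-UAS multi-reporter constructs; treat 24 h (medium carries 3 nM 6-alpha-fluorotestosterone); extract RNA, reverse-transcribe, PCR-amplify, FAM-label, digest with HpaI; resolve by capillary electrophoresis and compare against DMSO baseline.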
# [7] = system: zebrafish Estrogen Receptor (ESR2B), gene 317733; assay: ATG_zfER2b_XSP1: Attagene TRANS-FACTORIAL Multi-Species (XSP1) HepG2 Assay for zebrafish Estrogen Receptor (ESR2B) (AID 2283773)
# Outline: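 Gain-of-signal endpoint relative to DMSO: reporter transcript levels quantified by RT-PCR and capillary electrophoresis after 24 h compound exposure of HepG2 cells expressing a zebrafish ER2b-Gal4 chimera.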
# [8] = system: frog Estrogen Receptor (ESR2), gene 100174814; assay: ATG_frER2_XSP1: Attagene TRANS-FACTORIAL Multi-Species (XSP1) HepG2 Assay for frog Estrogen Receptor (ESR2) (AID 2283774)
# Outline: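 Transactivation of an exogenous receptor-Gal4 fusion is tracked in transfected HepG2 cells via induced reporter transcript levels. After 24 h treatment, RT-PCR with capillary electrophoresis quantifies signal gain over DMSO.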
# [9] = system: frog Estrogen Receptor (ESR1), gene 398734; assay: ATG_frER1_XSP1: Attagene TRANS-FACTORIAL Multi-Species (XSP1) HepG2 Assay for frog Estrogen Receptor (ESR1) (AID 2283777)
# Outline: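 Human hepatoma HepG2 cells carried transiently transfected multiplexed Gal4-driven reporters and were exposed to test chemicals for 24 hours. Transcripts were quantified by fluorescent RT-PCR with capillary electrophoresis, referenced to DMSO.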
# [10] = system: chicken Androgen Receptor (AR), gene 422165; assay: ATG_chAR_XSP1: Attagene TRANS-FACTORIAL Multi-Species (XSP1) HepG2 Assay for chicken Androgen Receptor (AR) (AID 2283768)
# Outline: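 HepG2 cells transiently transfected with multiplexed GAL4-UAS reporter units expressing chimeric chicken AR-Gal4; 3 nM 6-alpha-fluorotestosterone for partial AR stimulation; 24 h after dosing, reporter mRNA by RT-PCR and capillary electrophoresis, gain-of-signal versus DMSO.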
# Sequence of Luciferin 4-monooxygenase (Photinus pyralis) (P08659 whole entry, looked up): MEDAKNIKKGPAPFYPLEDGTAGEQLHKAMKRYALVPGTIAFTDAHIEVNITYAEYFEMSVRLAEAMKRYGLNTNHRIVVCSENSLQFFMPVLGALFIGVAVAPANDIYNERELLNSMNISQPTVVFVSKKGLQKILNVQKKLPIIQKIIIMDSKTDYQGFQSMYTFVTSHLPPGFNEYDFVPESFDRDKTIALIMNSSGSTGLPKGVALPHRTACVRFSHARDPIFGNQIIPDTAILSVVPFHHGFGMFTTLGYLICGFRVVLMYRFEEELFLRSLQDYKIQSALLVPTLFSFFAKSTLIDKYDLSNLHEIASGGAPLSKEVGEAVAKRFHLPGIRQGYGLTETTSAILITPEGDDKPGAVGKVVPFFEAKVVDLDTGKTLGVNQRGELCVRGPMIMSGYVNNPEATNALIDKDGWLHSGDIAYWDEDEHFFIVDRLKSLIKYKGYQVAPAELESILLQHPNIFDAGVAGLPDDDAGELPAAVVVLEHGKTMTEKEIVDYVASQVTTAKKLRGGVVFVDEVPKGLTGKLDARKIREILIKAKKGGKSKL
# Sequence of zebrafish Estrogen Receptor (ESR1), esr1 (gene 259252) (P57717 whole entry, looked up, the tested form may be a part): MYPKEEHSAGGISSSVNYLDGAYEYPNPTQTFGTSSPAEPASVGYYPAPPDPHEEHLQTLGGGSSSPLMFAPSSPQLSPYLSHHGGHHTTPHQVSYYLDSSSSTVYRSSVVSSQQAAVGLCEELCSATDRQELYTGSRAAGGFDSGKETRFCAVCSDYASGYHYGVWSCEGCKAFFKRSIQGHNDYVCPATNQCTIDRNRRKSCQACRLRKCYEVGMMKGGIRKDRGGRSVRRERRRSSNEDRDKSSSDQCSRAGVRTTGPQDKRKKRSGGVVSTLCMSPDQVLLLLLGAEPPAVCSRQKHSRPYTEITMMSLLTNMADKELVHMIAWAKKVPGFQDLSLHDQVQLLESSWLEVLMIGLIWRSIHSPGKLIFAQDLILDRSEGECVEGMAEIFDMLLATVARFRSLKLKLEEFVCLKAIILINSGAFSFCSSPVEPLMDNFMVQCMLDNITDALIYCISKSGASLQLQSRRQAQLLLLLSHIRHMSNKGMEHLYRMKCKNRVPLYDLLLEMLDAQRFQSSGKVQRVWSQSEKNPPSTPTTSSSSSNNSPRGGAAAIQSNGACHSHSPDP
structure (smiles),measurement,setting,value
CNC(=O)CSP(=S)(OC)OC,outcome,[1],inactive
same,outcome,[2],inactive
same,outcome,[3],inactive
same,AC50,[4],34.2 µM (active)
same,outcome,[5],inactive
CCC(C)(C)C(=O)OC1=C(c2ccc(Cl)cc2Cl)C(=O)OC12CCCCC2,outcome,[1],inactive
same,outcome,[2],inactive
same,outcome,[5],inactive
O=C(O)CCCOc1ccc(Cl)cc1Cl,outcome,[2],inactive
same,outcome,[5],inactive
C[C@H]1[C@H](c2ccc(Cl)cc2)SC(=O)N1C(=O)NC1CCCCC1,AC50,[1],0.000405 µM (active)
same,outcome,[2],inactive
same,AC50,[5],12.4 µM (active)
ClC1C(Cl)C(Cl)C(Cl)C(Cl)C1Cl (stereo unspecified),outcome,[1],inactive
same,outcome,[2],inactive
same,AC50,[5],37.8 µM (active)
same,outcome,[5],inactive
CC(C)N(C(=O)COc1nnc(C(F)(F)F)s1)c1ccc(F)cc1,outcome,[1],inactive
same,outcome,[2],inactive
same,AC50,[5],50 µM (active)
CCN(CC)C(=O)SCc1ccc(Cl)cc1,outcome,[1],inactive
same,outcome,[2],inactive
same,AC50,[5],65.8 µM (active)
O=C(O)COc1ccc(Cl)cc1Cl,outcome,[1],inactive
same,outcome,[2],inactive
same,outcome,[5],inactive
OCCOc1ccccc1,outcome,[2],inactive
same,outcome,[5],inactive
CNC(=O)Oc1cccc(N=CN(C)C)c1,outcome,[1],inactive
same,outcome,[2],inactive
same,outcome,[4],inactive
same,outcome,[5],inactive
COc1nn(CSP(=S)(OC)OC)c(=O)s1,outcome,[1],inactive
same,outcome,[2],inactive
same,outcome,[4],inactive
same,AC50,[5],92.6 µM (active)
CNC(=O)/C=C(\C)OP(=O)(OC)OC,outcome,[1],inactive
same,outcome,[2],inactive
same,outcome,[4],inactive
same,outcome,[5],inactive
CC[C@H](C)[C@H]1O[C@]2(C=C[C@@H]1C)C[C@@H]1C[C@@H](C/C=C(\C)[C@@H](O[C@H]3C[C@H](OC)[C@@H](O[C@H]4C[C@H](OC)[C@@H](O)[C@H](C)O4)[C@H](C)O3)[C@@H](C)/C=C/C=C3\CO[C@@H]4[C@H](O)C(C)=C[C@@H](C(=O)O1)[C@]34O)O2 (tested in a mixture with another compound),outcome,[1],inactive
same,AC50,[2],8.55 µM (active)
same,AC50,[5],4.93 µM (active)
N#CN,outcome,[2],inactive
same,outcome,[4],inactive
same,outcome,[5],inactive
CNC(=O)Oc1ccccc1OC(C)C,outcome,[1],inactive
same,outcome,[2],inactive
same,outcome,[5],inactive
O=[N+]([O-])c1c(Cl)c(Cl)c(Cl)c(Cl)c1Cl,outcome,[1],inactive
same,outcome,[2],inactive
same,AC50,[5],50 µM (active)
N#Cc1c(Cl)c(Cl)c(Cl)c(C#N)c1Cl,outcome,[1],inactive
same,AC50,[2],45 µM (active)
same,AC50,[5],3.7 µM (active)
O=C1c2ccccc2C(=O)N1SC(Cl)(Cl)Cl,outcome,[1],inactive
same,outcome,[2],inactive
same,outcome,[4],inactive
same,AC50,[5],19.2 µM (active)
CN1CSC(=S)N(C)C1,AC50,[2],0.0296 µM (active)
same,AC50,[4],40.5 µM (active)
same,AC50,[5],31.5 µM (active)
COP(=S)(OC)Oc1ccc(SC)c(C)c1,outcome,[1],inactive
same,outcome,[4],inactive
same,outcome,[6],inactive
same,AC50,[7],66.9 µM (active)
same,AC50,[8],11.8 µM (active)
same,AC50,[5],33.5 µM (active)
same,AC50,[9],5.04 µM (active)
O=[N+]([O-])/N=C1\NCCN1Cc1ccc(Cl)nc1,outcome,[1],inactive
same,outcome,[2],inactive
same,outcome,[5],inactive
COP(=O)(OC)OC=C(Cl)Cl,outcome,[2],inactive
same,outcome,[4],inactive
same,outcome,[5],inactive
CCc1ccc(C(=O)NN(C(=O)c2cc(C)cc(C)c2)C(C)(C)C)cc1,outcome,[1],inactive
same,outcome,[2],inactive
same,AC50,[5],50 µM (active)
CCCN(CCC)c1c([N+](=O)[O-])cc(C(F)(F)F)cc1[N+](=O)[O-],outcome,[1],inactive
same,outcome,[2],inactive
same,AC50,[10],47.9 µM (active)
same,outcome,[6],inactive
same,AC50,[7],44.3 µM (active)
same,AC50,[8],33.1 µM (active)
same,AC50,[5],50 µM (active)
same,AC50,[9],7.74 µM (active)

# From PubChem BioAssay (EPA / NIEHS)
